A selection: hits, their analogues and other compounds. The true share with any hit is near 7.2%.
MARV entry inh: Marburg virus entry inhibition. Potency, µM (series often up to 37.8 µM), most hits filed as inhibitors. 300,000 compounds, 1.8% hits. Marburg virus pseudotyped entry inhibition, cell reporter. AID 540276; calls by dose curve; tested in HEK293 cells
LASV entry inh: Lassa virus entry inhibition | Lassa virus pseudotype entry inhibition, cell reporter | Potency, µM (series often up to 37.9 µM), hits mostly inhibitors | 300,000 compounds, 1.2% hits; calls by dose curve; tested in HEK293 cells; also: nearly all actives have a fitted effect of over 50% in size
FMDV antiviral: antivirals against foot and mouth disease virus | 410,000 compounds, 1.2% hits | Potency, µM (titrated, usually from 57.9 µM), hits mostly inhibitors | FMDV antiviral cell-based qHTS | AID 1159524; calls by dose curve; tested in HEK293T cells; also: read-out not given here; nearly all actives have a fitted effect of over 45% in size
HCV inhibitor: inhibitors of hepatitis C virus infection | Huh7.5.1 HCVcc-Cre infection, luciferase reporter, 44 h | Potency, µM (highest dose often 41.8 µM), most hits filed as inhibitors | 340,000 compounds, 3.4% hits
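Whole-lifecycle infectious HCVcc-Cre system; cells 1,000/well, compound then virus (~0.5 moi) added 4 h after plating, 44 h culture. Luciferase read 15 sec following 15 min substrate incubation, room temp.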
RE007 growth inh: less growth of the S. pombe RE007 Vpr strain | S. pombe RE007 Vpr strain, BacTiter-Glo ATP luminescence, 24 h | Potency, µM (doses to about 92.2 µM), actives largely listed as inhibitors | 360,000 compounds, 0.21% hits | AID 651644; active = well fitted falling curve with a large enough effect; inconclusive = small, poorly fitted or top-dose-only effect; inactive = no such curve, though single readings can be large or run the other way; also: nearly all actives have a fitted effect of over 50% in size
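Fission yeast RE007 carrying one integrated HIV-1 vpr copy, seeded at OD 0.01 in PMG+AL medium with 23 nL pinned compound. Grown 24 h at 30 degrees; viability read by BacTiter-Glo luminescence after 5 min.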
Sm TGR block: inhibitors of Schistosoma mansoni thioredoxin glutathione reductase; Q962Y6; purified TGR, DTNB reduction, TNB absorbance 405 nm; Potency, µM (series often up to 114 µM), actives largely listed as inhibitors; 360,000 compounds, 3% hits; AID 485364; also: nearly all actives have a fitted effect of over 60% in size
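TGR 20 nM + NADPH 100 uM (dispensed conc.), cpd preinc 15 min RT; start with NADPH (500 uM addition) then DTNB (15 mM addition). Kinetic TNB absorbance, 405 nm filter. Four-parameter Hill fit across titration.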
Numbers stand for hits; - = inactive; ? = inconclusive; . = no result given; [ ] = dose if it differs, or a comment. Unless noted, calls follow the shape of the dose curve; as a rule, active = well fitted curve in the direction sought with a large enough effect; inconclusive = small, poorly fitted or top-dose-only effect, or another doubt; inactive = no such curve, though single readings can be large; an effect the other way counts as inactive or inconclusive.

SMILES	MARV entry inh	LASV entry inh	FMDV antiviral	HCV inhibitor	RE007 growth inh	Sm TGR block
Cc1sc2ncnc(N3CCC(C(=O)N(C)CC(=O)Nc4ccccc4Cl)CC3)c2c1C	?	10µM	22µM	.	-	-
COc1ccc(S(=O)(=O)N2CCOCC2)cc1NC(=O)CN1CCC(Cc2ccccc2)CC1	?	10µM	-	10µM	-	-
Cc1cc(C)cc(NC(=O)Cn2c(=O)n(-c3ccc(C)c(C)c3)c(=O)c3oc4ccccc4c32)c1	.	-	-	.	.	-
C=C1C(=O)c2sccc2C(c2ccc(OC)c(OC)c2)C1COC(C)=O (configuration not stated)	0.89µM	7.9µM	13µM	1.4µM	-	.
CCSc1ccc([C@@H]2[C@@H]3C(=O)N(CC)C(=O)[C@@H]3[C@]3(C(=O)OC)CCCCN23)cc1	.	.	-	0.708µM	-	-
CCOC(=O)N1CCN(c2cc(N3CCOCC3)c(F)cc2[N+](=O)[O-])CC1	-	7.9µM	-	-	-	.
COc1ccc(CNC(=O)c2cnn(-c3ccc(C)cc3)c2C2CCN(C(=O)OC(C)(C)C)CC2)cc1	.	?	-	.	.	-
O=C(O)CCC/C=C\C[C@@H]1[C@@H](/C=C/[C@H](O)C2Cc3ccccc3C2)[C@@H](F)C[C@@H]1O	-	?	.	.	.	.
O=C(CCCn1c(=O)[nH]c2ccsc2c1=O)N1CCN(c2ccc(Cl)cc2)CC1	-	-	28µM	.	.	-
Cc1ccccc1/C=C/C1=NCCN1	11µM	?	-	-	-[18.4 µM]	-
CCOC(=O)c1ccc(NC(=O)CCc2nc(-c3ccccc3)no2)cc1	?	?	20µM	?	-	-
Cc1oc(-c2ccc(Cl)cc2)nc1CS(=O)CC(=O)NCCCN1CCN(Cc2ccccc2)CC1 (configuration not stated)	.	.	-	1.3µM	-	-
COc1cccc(CN(C)C[C@H]2OCc3cnnn3CCCC(=O)N([C@H](C)CO)C[C@@H]2C)c1	.	.	-	.	-	.
CN1C(=O)C2(SCC(=O)N2c2ccc(Cl)cc2)c2ccccc21 (configuration not stated)	.	-	-	.	.	-
Cc1ncc2c(c1CNC(=O)c1ccc3c(c1)OCO3)CCN(C(=O)c1ccoc1)C2	.	.	-	.	.	.
CCC(=O)Nc1cccc(-c2cn3c(C)csc3n2)c1	.	-	-	.	.	-
CCOC(=O)C1CCCN(C2CC(=O)N(c3cccc(C(F)(F)F)c3)C2=O)C1 (configuration not stated)	-	-	-	-	8.91µM	?
CCC(C)SCC(=O)Nc1ccc(S(=O)(=O)N2CCOCC2)cc1OC (configuration not stated)	-	-	-	11µM	-	-
Cc1cc(C)c(C(=O)/C=C/C=C/c2ccccc2)c(=O)[nH]1	-	-	-	-	-	?
COc1ccc2nc(C)cc(Sc3nc4ccccc4s3)c2c1	?	16µM	16µM	?	-	-
Cc1ccc(S(=O)(=O)NNC(=O)c2ccc(O)cc2)cc1	-	-	-	-	-	-
CCC(CO)Nc1ncnc2c1cnn2-c1ccc(Cl)cc1 (configuration not stated)	.	.	-	-	-	-
CCCn1c(CN2CCN(c3ccc(OC)cc3)CC2)nc2c1c(=O)[nH]c(=O)n2C	-	-	-	.	.	-
C#CCOCCOCCOCCNc1nc(N2CCN(C(=O)[C@H]([C@@H](C)CC)n3cc([C@@H](N)Cc4ccc(O)cc4)nn3)CC2)nc(N2CCN(C(=O)[C@H](CCCCN)n3cc([C@@H](N)CO)nn3)CC2)n1	.	.	.	.	.	20µM
Cc1cc(C)c2sc(N(Cc3cccnc3)C(=O)CCS(=O)(=O)c3ccccc3)nc2c1	.	-	-	.	.	?
SMILES	MARV entry inh	LASV entry inh	FMDV antiviral	HCV inhibitor	RE007 growth inh	Sm TGR block
COc1ccc(-c2cccc(NC(=O)c3ccc4c(c3)OCO4)c2)nn1	?	-	-	16µM	-	-
CCn1ccc2cc(S(=O)(=O)N3CCCN(C(=O)Nc4cccc(SC)c4)CC3)ccc21	.	?	-	.	.	-
CCc1nnc(NC(=O)CSc2nc3c([nH]c4ccccc43)c(=O)n2-c2ccc(C)cc2)s1	.	-	-	.	.	-
Cc1ccc(-n2c(=O)c3c(C)c(C(=O)N(C)C)sc3n(CC(=O)C(C)(C)C)c2=O)cc1C	.	?	-	.	.	-
CC(C)c1cnc2c(c1SCC(=O)Nc1cccc([N+](=O)[O-])c1)c(=O)n(C)c(=O)n2C	.	-	-	.	.	-
Cc1cc(NCCN2CCOCC2)n2nc(C)c(-c3ccc(Cl)cc3)c2n1	?	?	?	10µM	-	-

Screening results as filed in PubChem.
